GLS inhibitor – qHTS for Inhibitors of Glutaminase (GLS) | Glutaminase kidney isoform, mitochondrial (Homo sapiens), O94925 | GLS enzymatic activity, qHTS titration | Potency, µM (doses to about 45.5 µM), without a hit: top-dose activity change, negative = inhibition, hits mostly inhibitors | 410,000 compounds, 0.21% hits; also: % is scaled to controls: 0 for no effect and ±100 for the full control effect
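hKGA in 45 mM KH2PO4 (pH 8.2), 0.02% Tween-20 with compound, then 1mM L-Glutamine (stock as added) plus glutamate oxidase/HRP/Amplex red coupling mix. Fluorescence read initially and after 30 min at RT; signal change reflects glutamate formation.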
POLB inh – qHTS Assay for Inhibitors of DNA Polymerase Beta; Pol beta primer extension/strand displacement, fluorescence kinetic; Potency, µM (highest dose often 114 µM), inactives show top-dose activity change, negative = inhibition, hits mostly inhibitors; 340,000 compounds, 1.3% hits; AID 485314, 2010; P06746; also: % is scaled to controls: 0 for no effect and ±100 for the full control effect
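Homogeneous kinetic assay of primer extension and strand displacement by 10 nM Pol beta, preincubated 15 min at room temperature with compound before 50 nM substrate (final) was added. Read at 0 and 10 min; four-parameter Hill fit.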
Pol eta inh – qHTS for Inhibitors of Polymerase Eta. DNA polymerase eta (Homo sapiens), Q9Y253. recombinant Pol eta, fluorescent DNA replication assay. Potency, µM (top dose mostly 114 µM), for inactives: at the top dose activity change, negative = inhibition, usual class: inhibitors. 390,000 compounds, 1.2% hits; also: % is scaled to controls: 0 for no effect and ±100 for the full control effect
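Pol eta at 10 nM preincubated with compounds 15 min at room temperature; reaction started with fluorescent substrate (50 nM final) and read kinetically at 0 and 10 min.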
POLK inh – qHTS for Inhibitors of Polymerase Kappa; purified Pol kappa, fluorescent DNA synthesis assay, 10 min; Potency, µM (highest dose often 107 µM), inactives show top-dose activity, negative = inhibition, usual class: inhibitors; 400,000 compounds, 0.53% hits; also: % is scaled to controls: 0 for no effect and ±100 for the full control effect
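10 nM Pol kappa was preincubated with compounds for 15 min at room temperature. Reaction started with 50 nM (final) substrate. Fluorescence read kinetically at 0 and 10 min.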
GCN5L2 inh – qHTS Assay for Inhibitors of GCN5L2; Histone acetyltransferase KAT2A (Homo sapiens), Q92830; GCN5L2 HAT assay, ThioGlo1 CoA-SH fluorescence; Potency, µM (titrated, usually from 58.9 µM), for inactives: at the top dose activity change, negative = inhibition, actives largely listed as inhibitors; 390,000 compounds, 0.21% hits; also: % is scaled to controls: 0 for no effect and ±100 for the full control effect
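GCN5L2 (20 nM) in 50mM HEPES pH 7.5, 0.1mM EDTA, 0.01% Tween-20 preincubated 15 min with compounds at room temperature. Reaction started with H3(1-25) 75uM, acetyl-CoA 70uM, ThioGlo1 50uM; CoA-thiol fluorescence (Ex340/Em540) read at 0 and 20 min.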
POLI inh – qHTS for Inhibitors of Polymerase Iota. 390,000 compounds, 1% hits. Potency, µM (series often up to 115 µM), without a hit: at the highest dose activity, negative = inhibition, actives largely listed as inhibitors. Pol iota fluorescent replication assay, 10 min. DNA polymerase iota (Homo sapiens), Q9UNA4
Target sequence (Q9UNA4 whole entry, looked up): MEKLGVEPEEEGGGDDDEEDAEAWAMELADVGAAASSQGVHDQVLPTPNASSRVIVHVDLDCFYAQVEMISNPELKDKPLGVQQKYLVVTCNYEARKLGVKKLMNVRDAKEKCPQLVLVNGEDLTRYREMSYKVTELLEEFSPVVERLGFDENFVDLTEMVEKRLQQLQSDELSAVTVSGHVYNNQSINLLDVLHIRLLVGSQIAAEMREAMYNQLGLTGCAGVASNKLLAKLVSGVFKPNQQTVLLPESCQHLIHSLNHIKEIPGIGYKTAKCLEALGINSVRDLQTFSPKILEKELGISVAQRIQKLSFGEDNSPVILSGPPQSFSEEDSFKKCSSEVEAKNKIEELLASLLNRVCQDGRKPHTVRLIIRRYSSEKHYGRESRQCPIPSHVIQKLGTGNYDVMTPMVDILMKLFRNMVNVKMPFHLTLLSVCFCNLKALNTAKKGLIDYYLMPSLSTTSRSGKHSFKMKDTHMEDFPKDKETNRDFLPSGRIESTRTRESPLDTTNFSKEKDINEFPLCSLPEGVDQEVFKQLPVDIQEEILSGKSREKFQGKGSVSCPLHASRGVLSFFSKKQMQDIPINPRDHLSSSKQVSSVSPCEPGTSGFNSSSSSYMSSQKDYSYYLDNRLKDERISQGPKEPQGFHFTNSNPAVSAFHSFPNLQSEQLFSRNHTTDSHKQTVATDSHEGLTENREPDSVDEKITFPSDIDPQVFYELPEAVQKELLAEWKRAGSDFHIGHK
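Fluorescent replication assay read twice, at 0 min and 10 min after adding 50 nM (final) substrate. Enzyme (10 nM) and compounds were first incubated 15 min at room temperature; enzyme-free buffer wells were negative controls.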
* marks the source's active call; other numbers are inactive results; ? = inconclusive; nt = not tested or not shown; ! = repeats disagree; [ ] = remark or other dose. In the library only some 2.4% were active in any assay of this set; here they are far more common. Calls follow the shape of the dose curve; as a rule, active = well fitted inhibition curve with a large enough effect; inconclusive = small, poorly fitted or top-dose-only effect, or another doubt; inactive = no such curve, though single readings can be large or run the other way. Potency is read from the fitted curve at half-maximal effect.

SMILES	GLS inhibitor	POLB inh	Pol eta inh	POLK inh	GCN5L2 inh	POLI inh
O=c1c(O)c(-c2ccc(O)c(O)c2)oc2ccccc12	nt	nt	nt	0.35µM*	nt	nt
CCC(=O)NC1=C(Nc2ccc(N)cc2)C(=O)c2ccccc2C1=O	7.1µM*	3%	-2%	-12%	1%	191%
CN(C)c1ccc(/C=C/c2cc3ccccc3cn2)cc1	nt	nt	nt	?	nt	-19%
CCOC(=O)C1=C(C)N(C)C(=O)C1CC(=O)O (stereo not given)	?	-8%	79µM*	-43%	-9%	-21%
CN(C)c1ccc(/C=C2\NC(=O)NC2=O)cc1	nt	nt	nt	-23%	nt	21%
COc1ccc(C2C3C=CCC(c4cccc(-c5ccc(N(C)C)cc5)c4)C3C(=O)N2Cc2ccccc2)cc1Cl (stereo not given)	nt	nt	nt	-5%	nt	1%
O=S(=O)(Nc1nc(-c2ccccc2)cs1)c1cc(Cl)ccc1Cl	3%	45µM*	?	-43%	?	?
CCc1ccc(-c2cc(C)no2)cc1S(=O)(=O)Nc1ccc(Cl)cc1	9%	4%	-12%	-22%	12%	11%
CCc1nnc(N/N=C/c2cccs2)n1N	-4%	34%	-11%	-10%	-1%	22µM*
C=CCNC(=O)[C@@H]1CSC2c3ccc(OC)c(OC)c3C(=O)N21 (stereo not given in full)	-9%	-17%	?	-6%	-6%	40µM*
CCCC/C=C/[C@H](c1ccccc1)[C@H](CO)Cc1ccc2ccccc2c1	nt	nt	nt	-3%	nt	?
CCOc1ccc(-c2cc(C(=O)N3CCN(c4ccc(C)cc4)C(C)C3)c3ccccc3n2)cc1 (stereo not given)	-18%	1%	-13%	-15%[60.1 µM]	-22%	10%
COC(=O)c1ccc([C@@H]2Nc3c(cccc3C(F)(F)F)[C@@H]3C=CC[C@@H]32)cc1	-2%	?	-17%	0%	4%	-6%
Cc1ccc(C)c(NC(=O)CN2C(=O)CCc3ccccc32)c1	-9%	22µM*	-6%	?	?	79µM*
CCOc1ccc(NS(=O)(=O)c2ccc3[nH]cc(C(=O)NCC4CCCO4)c(=O)c3c2)cc1 (stereo not given)	-5%	?	?	-15%	1%	?
CC1=C(CO)C(=O)OC([C@@H](C)C2CC[C@H]3C4C[C@H]5O[C@]56[C@@H](O)C=CC(=O)[C@]6(C)C4CC[C@]23C)C1 (stereo not given in full)	-1%	?	50µM*	-18%	-16%	?
CC(=O)Nc1nonc1-c1nc2ccccc2n1CC1CC1	1%	6%	10%	-5%	-6%	-4%
Cc1ccc(S(=O)(=O)N2CCCCC2)cc1C(=O)Nc1ncn[nH]1	nt	25µM*	nt	nt	-10%	nt
Oc1ccc(/C=N/N(c2ccccc2)c2ccccc2)cc1O	39%	5%	-21%	?	?	?
CCNc1ccc(Br)cc(C(=O)/C=C/c2ccc(Cl)cc2)c1=O	-3%	28µM*	40µM*	?	-9%	?
O=C(OCc1nnc(-c2ccccc2)o1)c1cccc(S(=O)(=O)N2CCOCC2)c1	4%	nt	-14%	89µM*	2%	13%
CC(C)c1nnc(NC(=O)c2ccc(N3C(=O)CCC3=O)cc2)s1	-3%	?	-8%	16%	6%	14%
O=C(NCc1ccccc1)c1ccc(NC(=O)C2CCCCC2)cc1	2%	nt	-11%	2%	nt	-13%
NC(=O)C(CC(=O)O)NC(=O)[C@@H]1CCOc2c(I)cc([N+](=O)[O-])cc2C(=O)N[C@@H](CCC(=O)O)C(=O)N[C@@H](CO)C(=O)N1 (stereo not given in full)	-7%	-10%	?	?	-1%	?
O=C(CSc1ncc(-c2ccccc2)nn1)NCc1ccco1	2%	28µM*	-24%	-5%	-2%	?
